Article PMC7826789 (International Journal of Molecular Sciences, 2021)

Experiments:
Conditions in all cases: Compound Concentration (nM):1000
PRKG1 = tested on: PRKG1
PRKG2 = tested on: PRKG2
PRKR = tested on: T1, PRKR
T1 construct: gene EIF2AK2

PRKX = tested on: PRKX
PRP4 = tested on: T2, PRP4
T2 construct: gene PRPF4B

PYK2 = tested on: T3, PYK2
T3 construct: gene PTK2B

QSK = tested on: T4, QSK
T4 construct: gene KIAA0999

RAF1 = tested on: RAF1
RET(M918T) = tested on: RET(M918T)
RET(V804L) = tested on: RET(V804L)
RET(V804M) = tested on: RET(V804M)
RET = tested on: RET
RIOK1 = tested on: RIOK1
RIOK2 = tested on: RIOK2
RIOK3 = tested on: RIOK3
RIPK1 = tested on: RIPK1
RIPK2 = tested on: RIPK2
RIPK4 = tested on: RIPK4
RIPK5 = tested on: T5, RIPK5
T5 construct: gene DSTYK

ROCK1 = tested on: ROCK1
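Note: KINOMEscan scanMAX binding as percent activity remaining versus control; lower means stronger binding.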

SMILES | Percent Control (PRKG1) [%] | Percent Control (PRKG2) [%] | Percent Control (PRKR) [%] | Percent Control (PRKX) [%] | Percent Control (PRP4) [%] | Percent Control (PYK2) [%] | Percent Control (QSK) [%] | Percent Control (RAF1) [%] | Percent Control (RET(M918T)) [%] | Percent Control (RET(V804L)) [%] | Percent Control (RET(V804M)) [%] | Percent Control (RET) [%] | Percent Control (RIOK1) [%] | Percent Control (RIOK2) [%] | Percent Control (RIOK3) [%] | Percent Control (RIPK1) [%] | Percent Control (RIPK2) [%] | Percent Control (RIPK4) [%] | Percent Control (RIPK5) [%] | Percent Control (ROCK1) [%]
COC(=O)Nc1nc2ccc(Oc3ccc(NC(=O)Nc4cc(C(F)(F)F)ccc4F)cc3)cc2s1.Cl [GW693917A] | 100 | 91 | 85 | 100 | 100 | 94 | 88 | 17 | 0.8 | 1 | 0.5 | 0.1 | 62 | 100 | 54 | 45 | 25 | 76 | 100 | 79
O=C(Nc1n[nH]c2nc(-c3ccc(O)cc3)c(Br)cc12)C1CC1 [SB-725317] | 100 | 97 | 59 | 100 | 100 | 100 | 100 | 46 | 100 | 100 | 96 | 100 | 55 | 82 | 56 | 100 | 100 | 90 | 100 | 100
COc1ccc2cc(-c3c(-c4ccncc4)nc(-c4ccc(S(C)(=O)=O)cc4C)n3C)ccc2c1 [SB-633825] | 100 | 83 | 100 | 95 | 68 | 57 | 79 | 74 | 72 | 94 | 97 | 72 | 22 | 92 | 78 | 34 | 81 | 61 | 75 | 78
CC(C)COC(=O)c1ccc2c(c1)/C(=C/Nc1ccc(S(N)(=O)=O)cc1)C(=O)N2 [GW416981X] | 100 | 54 | 65 | 100 | 96 | 100 | 95 | 100 | 83 | 43 | 26 | 100 | 21 | 100 | 15 | 100 | 100 | 100 | 48 | 36
CCS(=O)(=O)c1ccc(OC)c(Nc2ncc(-c3cccc(OC)c3)o2)c1 [GW580509X] | 100 | 100 | 85 | 100 | 82 | 100 | 100 | 100 | 50 | 78 | 75 | 55 | 100 | 82 | 98 | 100 | 88 | 90 | 91 | 100
COc1cc2ncn(-c3cc(O[C@H](C)c4ccccc4Cl)c(C(N)=O)s3)c2cc1OC [GSK237701A] | 100 | 92 | 82 | 97 | 61 | 62 | 97 | 73 | 51 | 56 | 77 | 54 | 26 | 100 | 19 | 61 | 100 | 87 | 84 | 69
CN1CCN(C(=O)c2ccc(NC(=O)Nc3ccc(N(C)c4ccnc(Nc5ccc(CS(C)(=O)=O)cc5)n4)cc3)cc2)CC1.Cl [GW830263A] | 100 | 100 | 100 | 100 | 88 | 20 | 86 | 90 | 0.2 | 5.5 | 0.5 | 0 | 2.2 | 21 | 0 | 100 | 94 | 57 | 5.4 | 17
NS(=O)(=O)c1ccc(N/N=C2\C(=O)Nc3ccc(Cl)cc32)cc1 [GW280670X] | 85 | 100 | 86 | 100 | 100 | 100 | 100 | 100 | 100 | 100 | 100 | 100 | 74 | 100 | 89 | 100 | 100 | 100 | 100 | 100
COc1cccc(-c2c[nH]c3c(N/N=C/c4ccncc4)ncnc23)c1 [GW814408X] | 100 | 97 | 94 | 100 | 100 | 100 | 28 | 74 | 79 | 95 | 100 | 85 | 49 | 76 | 66 | 100 | 41 | 13 | 100 | 79
Nc1ncnc2occ(-c3ccc(NC(=O)Nc4cc(C(F)(F)F)ccc4F)cc3)c12 [GW770249X] | 71 | 100 | 72 | 100 | 100 | 90 | 100 | 38 | 0.8 | 0.6 | 0.1 | 0 | 56 | 100 | 44 | 26 | 100 | 100 | 80 | 84
CN(C)c1cc2c(Nc3ccc4c(cnn4Cc4ccccc4)c3)ncnc2cn1 [GW282974X] | 100 | 93 | 76 | 80 | 100 | 83 | 95 | 100 | 82 | 93 | 89 | 86 | 98 | 100 | 100 | 53 | 27 | 74 | 90 | 100
Cl.c1ccc(Cc2nc3ccc(Nc4ncnc5ccccc45)cc3[nH]2)cc1 [GR269666A] | 100 | 100 | 84 | 100 | 100 | 100 | 100 | 100 | 100 | 100 | 100 | 100 | 100 | 88 | 100 | 100 | 67 | 98 | 98 | 100
COc1ccc2c(-c3ccnc(Nc4cccc(OC(F)(F)F)c4)n3)cnn2n1 [GW810372X] | 82 | 97 | 75 | 100 | 100 | 96 | 95 | 100 | 100 | 100 | 100 | 100 | 42 | 29 | 51 | 100 | 100 | 77 | 100 | 100
NS(=O)(=O)c1ccc(N/N=C2\C(=O)Nc3ccc(C(=O)NCc4ccncc4)cc32)cc1 [GW300657X] | 100 | 94 | 65 | 94 | 81 | 58 | 100 | 100 | 80 | 74 | 84 | 92 | 62 | 77 | 63 | 89 | 100 | 72 | 47 | 64
Cl.O=C(O[C@H]1CN[C@H](C#Cc2cc3ncnc(Nc4ccc5c(cnn5Cc5ccccc5)c4)c3s2)C1)N1CCOCC1 [GSK200398A] | 95 | 100 | 65 | 77 | 100 | 99 | 100 | 88 | 100 | 100 | 100 | 100 | 100 | 100 | 100 | 100 | 16 | 84 | 100 | 96
Cl.O=C(Nc1ccc(Oc2ccc3[nH]c(NC(=O)c4ccco4)nc3c2)cc1)Nc1cc(C(F)(F)F)ccc1F [GW683134A] | 96 | 88 | 68 | 100 | 100 | 93 | 100 | 9.5 | 0.7 | 0.4 | 0.4 | 0 | 64 | 98 | 40 | 21 | 48 | 100 | 100 | 73
COc1cc(/C=N/Nc2ncnc3[nH]ncc23)ccc1O [GW578748X] | 100 | 22 | 41 | 100 | 100 | 100 | 90 | 100 | 4.6 | 76 | 77 | 5.9 | 47 | 8.9 | 46 | 100 | 100 | 6.9 | 75 | 63
O=C1Nc2ccc(C(=O)c3ccco3)cc2C1=Cc1cc(Cl)c(O)c(Cl)c1 [GW406108X] | 100 | 100 | 62 | 100 | 71 | 100 | 100 | 13 | 56 | 29 | 28 | 96 | 46 | 73 | 30 | 100 | 75 | 91 | 54 | 77
